Records with an inconclusive call do not appear. Active and inactive are the calls of the source. Calls follow the shape of the dose curve; as a rule, active = well fitted curve in the direction sought with a large enough effect; inconclusive = small, poorly fitted or top-dose-only effect, or another doubt; inactive = no such curve, though single readings can be large; an effect the other way counts as inactive or inconclusive.

Experiment [1] in a line: Quantitative High-Throughput drug screen in 47 multiple myeloma cell lines against the NCATS MIPE library collection: KMS12PE_JCRB cell viability assay (AID 1918972). Also: nearly all actives have a fitted effect of over 30% in size. Also: potency is read from the fitted curve at half-maximal effect. As to viability: series mostly up to about 46 µM. Summed up: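 qHTS of the MIPE 4.0 collection: 500 myeloma cells/well, 48 h drug exposure at 37C in 5% CO2, then CellTiter-Glo for 5 min at room temperature before luminescence reading.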
Experiment [2] can be described thus: Quantitative High-Throughput drug screen in 47 multiple myeloma cell lines against the NCATS MIPE library collection: MMM1_PLB cell viability assay (AID 1918976). Also: potency is read from the fitted curve at half-maximal effect; nearly all actives have a fitted effect of over 35% in size. Summed up: (§1)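 Viability after 48 h drug exposure was measured as ATP-dependent luminescence. Cells, 500 per well, sat at 37 °C under 5% CO2; DMSO wells set 100%, media-only wells 0%.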
Experiment [3] in a line: Quantitative High-Throughput drug screen in 47 multiple myeloma cell lines against the NCATS MIPE library collection: OCIMY1_PLB cell viability assay (AID 1918979). Also: series mostly up to about 46 µM; nearly all actives have a fitted effect of over 35% in size. Summed up:
as §1

Experiment [4] is described as follows: Quantitative High-Throughput drug screen in 47 multiple myeloma cell lines against the NCATS MIPE library collection: MM1R_ATCC cell viability assay (AID 1918981). Also: nearly all actives have a fitted effect of over 35% in size. Also: potency is read from the fitted curve at half-maximal effect. Summed up: as §1
Experiment [5] in a line: Quantitative High-Throughput drug screen in 47 multiple myeloma cell lines against the NCATS MIPE library collection: MM1S_ATCC cell viability assay (AID 1918980). Also: nearly all actives have a fitted effect of over 45% in size. Also: potency is read from the fitted curve at half-maximal effect. Summed up:
as §1

Experiment [6] can be described thus: Quantitative High-Throughput drug screen in 47 multiple myeloma cell lines against the NCATS MIPE library collection: NCIH929_DSMZ cell viability assay (AID 1918978). Also: nearly all actives have a fitted effect of over 35% in size. Also: potency is read from the fitted curve at half-maximal effect. Summed up:
as §1

Experiment [7] can be described thus: Quantitative High-Throughput drug screen in 47 multiple myeloma cell lines against the NCATS MIPE library collection: MOLP8_DSMZ cell viability assay (AID 1918977). Also: nearly all actives have a fitted effect of over 45% in size. Summed up:
as §1

Experiment [8] in a line: Quantitative High-Throughput drug screen in 47 multiple myeloma cell lines against the NCATS MIPE library collection: KMS20_JCRB cell viability assay (AID 1918973). Also: nearly all actives have a fitted effect of over 45% in size. Also: potency is read from the fitted curve at half-maximal effect. Summed up: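 CellTiter-Glo luminescence (ATP) after 48 h compound exposure, 37C/5% CO2; 500 cells/well; MIPE 4.0 approved/investigational drugs pinned in; DMSO = 100%, media only = 0% viability.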
Experiment [9] in a line: Quantitative High-Throughput drug screen in 47 multiple myeloma cell lines against the NCATS MIPE library collection: KMS26_JCRB cell viability assay (AID 1918975). Also: nearly all actives have a fitted effect of over 45% in size. Also: potency is read from the fitted curve at half-maximal effect. Summed up:
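Luminescent ATP measurement with CellTiter-Glo gives viability, scaled between DMSO-only wells (100%) and media-only wells (0%). Cells, 500 per well, faced library compounds for 48 hours at 37C.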

`C=C[C@@H]1CN2CCC1C[C@@H]2C(O)c1ccnc2ccc(OC)cc12` (stereo partly drawn): the Potency result in experiment [1] and in [3] was “inactive” throughout. Also, the figures for the Potency in [2] and in experiment [4] were 11.8 µM (active) and 18.7 µM (active), respectively.
As to `Cn1cc(-c2ccc3nnc(Sc4ccc5ncccc5c4)n3n2)cn1`, the Potency in experiment [1] was 5.26 µM (active); in [2], 16.6 µM (active); in experiment [5], 4.18 µM (active); in experiment [4] it was 23.5 µM (active). Moreover, in experiment [3], the Potency result is “inactive”.
Consider `CC[C@H](CC#N)OC(=O)N[C@@H](C)c1cccc(NC(=O)Nc2ccc(-c3cnco3)c(OC)c2)c1`, for which the figures for the Potency in experiment [1], in experiment [2] and in [5] were 14.8 µM (active), 20.9 µM (active) and 1.18 µM (active), respectively.
Take `O=C(CCCN1CCN(c2ccc(F)cc2)CC1)NC1c2ccccc2CSc2ccccc21` (stereo not drawn): the Potency in experiment [1] is 4.18 µM (active); in experiment [2] it was 5.9 µM (active); in experiment [5] it was 10.5 µM (active); in experiment [4], 18.7 µM (active).
Turning to `Cc1cc(NC(=O)Nc2ccc(N(C)C)cc2)c2cc(F)cc(F)c2n1`, the Potency was 1.66 µM (active) in experiment [1], 20.9 µM (active) in experiment [2] and 16.6 µM (active) in experiment [5]. Further, the Potency entry in [6] and in experiment [3] was “inactive” each time.
With `Cc1c(-c2cccc3c(CCCOc4cccc5ccccc45)c(C(=O)O)n(Cc4cccnc4)c23)c(COc2ccc(N3CCN([S+](=O)([O-])N(C)C)CC3)cc2)nn1C`, the Potency entry in [1] and in experiment [3] was “inactive” each time. Further, the Potency is 3.72 µM (active) in experiment [6] and 23.5 µM (active) in [5].
Take `O=C1CCCC(=O)C1C(=O)c1ccc(C(F)(F)F)cc1[N+](=O)[O-]`: the Potency result in [1], in experiment [6], in experiment [3] and in [4] was “inactive” in each case. In addition, the Potency in experiment [5] was 18.7 µM (active).
Take `O=C(O)C1=NC(C(=O)O)CC(C=CN2c3cc(O)c(OC4OC(CO)C(O)C(O)C4O)cc3CC2C(=O)O)=C1` (stereo not drawn): the Potency entry in [1], in experiment [3], in [5] and in experiment [4] was “inactive” each time. The Potency in experiment [2] is 23.5 µM (active).
Regarding `CCCC1OC2C[C@@H]3[C@H]4CCC5=CC(=O)C=C[C@]5(C)[C@H]4C(O)C[C@]3(C)[C@]2(C(=O)CO)O1` (stereo partly drawn), the Potency entry in [1] and in experiment [3] was “inactive” each time. For the same compound, the figures for the Potency in experiment [2], in experiment [6] and in [5] were 0.0066 µM (active), 0.296 µM (active) and 0.0743 µM (active), respectively.
Regarding `O=C1NC(=O)C(=Cc2ccc(-c3ccc(F)cc3O)o2)S1`, the Potency entry in [1] and in [3] was “inactive” throughout. The Potency in experiment [2] is 2.96 µM (active); in experiment [5] it was 16.6 µM (active).
On to `C[C@]12C=CC(=O)C=C1CC[C@@H]1[C@@H]2[C@@H](O)C[C@@]2(C)[C@@H]1CC[C@]2(O)C(=O)CO`, for which the Potency entry in [1] and in experiment [3] was “inactive” throughout. The Potency in experiment [2] is 0.166 µM (active); in [5] it was 5.26 µM (active); in experiment [4] it was 6.62 µM (active).
Regarding `Cc1cc2nc3c(=O)[nH]c(=O)nc-3n(CC(O)C(O)C(O)CO)c2cc1C` (stereo not drawn), the Potency result in experiment [1], in experiment [7], in experiment [6], in experiment [3] and in [5] was “inactive” each time.
On to `Oc1ccc(C=Cc2cc(O)cc(O)c2)cc1`, for which the Potency entry in [1] and in [3] was “inactive” in each case. Further, the Potency was 16.6 µM (active) in experiment [2], 18.7 µM (active) in [5] and 16.6 µM (active) in experiment [4].
Consider `COc1nc(C)cnc1NS(=O)(=O)c1cccnc1-c1ccc(-c2nnco2)cc1`, for which the Potency entry in experiment [1], in experiment [6], in [3], in [5] and in experiment [4] was “inactive” in each case. Moreover, in experiment [2], the Potency is 5.26 µM (active).
Turning to `C#CCN(C)CC1=Cc2ccccc2Oc2ccccc21`, the Potency entry in experiment [1], in experiment [6] and in [3] was “inactive” in each case.
With `CNC(=O)[C@H](Cc1ccccc1)NC(=O)[C@H](CC(C)C)[C@H](CSc1cccs1)C(=O)NO`, the Potency result in experiment [8] and in [9] was “inactive” each time. In addition, the figures for the Potency in [6] and in experiment [5] were 9.35 µM (active) and 26.4 µM (active), respectively.
Take `CCCCn1c(=O)n(Cc2ccccc2F)c(=O)c2[nH]c(Cc3ccc(NC(C)=O)cc3)nc21`: the Potency result in experiment [1], in experiment [6] and in experiment [4] was “inactive” throughout. The Potency in [5] was 20.9 µM (active).
As to `COc1cc(CNC(=O)CCCCC=CC(C)C)ccc1O`, the Potency result in experiment [1], in [3], in [5] and in experiment [4] was “inactive” each time. Also, the Potency in experiment [6] is 18.7 µM (active).
As for `Cn1c(=O)c(Oc2ccc(F)cc2F)cc2cnc(NC3CCOCC3)nc21`, the Potency entry in [8], in [9] and in [6] was “inactive” throughout. In addition, the Potency in experiment [2] was 1.87 µM (active); in experiment [4], 7.43 µM (active).
In the case of `CN1N=C(N)c2cn([C@@H]3O[C@H](COP(=O)(O)O)[C@@H](O)[C@@H]3O)c3ncnc1c23`, the Potency in experiment [8] was 1.32 µM (active); in [9] it was 0.0132 µM (active); in experiment [2], 0.469 µM (active); in [6] it was 0.0469 µM (active); in [5] it was 1.18 µM (active); in experiment [4] it was 5.9 µM (active).
Take `OC[C@H]1O[C@@H](Oc2ccc(O)cc2)[C@H](O)[C@@H](O)[C@H]1O`: the Potency entry in experiment [8], in [9] and in experiment [4] was “inactive” throughout.
`CN(CC=CC#CC(C)(C)C)Cc1cccc2ccccc12`: the Potency result in experiment [1], in experiment [6] and in experiment [5] was “inactive” in each case.
`COc1ccc2nc3cc(Cl)ccc3c(Nc3cc(CN4CCCC4)c(O)c(CN4CCCC4)c3)c2n1`: the Potency in experiment [8] is 20.9 µM (active); in experiment [9], 16.6 µM (active); in experiment [2], 14.8 µM (active); in [6], 18.7 µM (active); in [5], 20.9 µM (active).
As to `COc1ccc(-c2ccc3ncc4c(c3c2)n(-c2ccc(N3CCNCC3)c(C(F)(F)F)c2)c(=O)n4C)cn1`, the figures for the Potency in [8] and in [2] were 0.0066 µM (active) and 0.0074 µM (active), respectively.
For `CCNC(=O)[C@H]1O[C@@H](n2cnc3c(N)nc(NCCc4ccc(CCC(=O)O)cc4)nc32)[C@H](O)[C@H]1O`, the Potency is 0.132 µM (active) in experiment [1], 0.332 µM (active) in experiment [6], 0.332 µM (active) in experiment [5] and 0.0526 µM (active) in [4]. The Potency entry in experiment [3] is “inactive”.
Regarding `C[C@H]1[C@H](O)O[C@@H]2O[C@@]3(C)CC[C@@H]4[C@H](C)CC[C@@H]1[C@@]24OO3`, the Potency in experiment [8] was 14.8 µM (active); in experiment [9], 10.5 µM (active); in experiment [5], 11.8 µM (active).
